Results filed as inconclusive are left out. Activity calls are given as the source filed them. Rule for the calls: active = hit-call score of the fitted dose curve at least 0.9, where 1 is the maximum; inconclusive = response in the unintended direction; inactive = score below 0.9.
Each compound was assayed against Sodium channel protein type 1 subunit alpha (Rattus norvegicus) (UniProt P04774) (assay: NVS_IC_rNaCh_site2: NovaScreen (NVS) Ion Channel Assay for rat Sodium Channel, Site 2 (NaCh) (AID 2283322);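 note: hit means loss of radioligand binding signal relative to DMSO so AC50 marks displacement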).
In short: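 Membranes: rat forebrain. Format: competitive radioligand displacement, filter separation, scintillation readout, 1 h exposure. Primary screen in duplicate at 25 uM; actives retested in concentration series.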

Row | Structure (SMILES) | AC50 | outcome
1 | C[Si](Cn1cncn1)(c1ccc(F)cc1)c1ccc(F)cc1 | 18.1 µM (active) | 
2 | CC[C@H](C)[C@H]1O[C@]2(C=C[C@@H]1C)C[C@@H]1C[C@@H](C/C=C(\C)[C@@H](O[C@H]3C[C@H](OC)[C@@H](O[C@H]4C[C@H](OC)[C@@H](NC)[C@H](C)O4)[C@H](C)O3)[C@@H](C)/C=C/C=C3\CO[C@@H]4[C@H](O)C(C)=C[C@@H](C(=O)O1)[C@]34O)O2 | 16.6 µM (active) | 
3 | FC(F)C(F)(F)OCC(Cn1cncn1)c1ccc(Cl)cc1Cl (configuration not stated) | 25 µM (active) | 
4 | CCC(=O)Nc1ccc(Cl)c(Cl)c1 |  | inactive
5 | Cc1cc(C2CC2)nc(Nc2ccccc2)n1 | 9.68 µM (active) | 
6 | CCCOCC(=Nc1ccc(Cl)cc1C(F)(F)F)n1ccnc1 |  | inactive
7 | Nc1c(Cl)cc([N+](=O)[O-])cc1Cl |  | inactive
